High-throughput results: PubChem BioAssay, Broad Institute
Shn3 3UTR inh: reduces Shn3 3'UTR luciferase signal in osteoblasts; 360,000 tested, 0.52% active; Clone20 osteoblast Shn3 3'UTR firefly luciferase, 24 h; AID 588674; inhibition, % at 12.5 µM;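 active = mean inhibition of at least 75% with every replicate also reaching 75%; inconclusive = mean inhibition at least 75% but some replicate below; inactive = mean inhibition below 75%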
PfHsp90 yeast 2: inhibits growth of yeast expressing Plasmodium falciparum Hsp90; inhibition, % at 9.4 µM; S. cerevisiae expressing PfHsp90, BacTiter-Glo ATP, 48 h; yeast lacking PDR1 and PDR3 efflux regulators; 310,000 tested, 0.32% active;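 active = every replicate shows inhibition above about 80%, whatever the replicate mean, limit read from the data; inconclusive = mean inhibition reaches the set limit but some replicate falls short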
CSC inhib: blocks cancer stem cells | cancer stem cell-like cells viability, luminescence | inhibition, % at 7.5 µM | 300,000 tested, 1.1% active | AID 2717; in the data active = inhibition above about 75%; inconclusive = no clear call, values can overlap the other calls; tested in HMLE shEcad cells
Beta apoptosis: beta cell apoptosis inhibition; INS-1E cytokine-induced death, ATP luminescence, 48 h; percent of positive-control rescue, neutral wells zero; protection from apoptosis, % (concentration not given with the values); 300,000 tested, 0.8% active;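 active = Every replicate reaches about 75%, or at least half do and their mean reaches it too, limit read from the data; inconclusive = At least half of replicates reach the limit but their mean does not; inactive = Under half of replicates reach the limit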;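 note: higher means more ATP so stronger rescue from cytokine killing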
Calb FLC: C. albicans growth modulation with fluconazole; C. albicans CaCi-2 (fluconazole-resistant clinical isolate) + fluconazole, Alamar Blue growth, 48 h; growth inhibition, % (concentration not given with the values); 300,000 tested, 0.57% active; AID 1979;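 active = growth inhibition above about 58% in most replicates, limit read from the data, passing the limit was not always enough; inconclusive = exactly half the replicates above a set limit; inactive = most replicates below a set limit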;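 note: all wells also contain fluconazole at 8 µg/ml as a sub-toxic cotreatment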
Each line names hits and unclear results; the compound was inactive in the other large screens. Compounds with a hit are over-represented: about 2.2% of the library has one in this group of screens.

CCCSP1(=S)NCCCO1 (configuration not stated)	none (no result: Calb FLC)
CC1(C)C(C(=O)N2CCN(c3ccc(Cl)cc3)CC2)C1(C)C	none (no result: Calb FLC)
c1ccc(Cn2ccnc2)cc1	none
CCCC1(CC(C)CC)C(=O)NC(=O)NC1=O (configuration not stated)	none (no result: PfHsp90 yeast 2, CSC inhib, Beta apoptosis, Calb FLC)
CC1CCC/C=C/C2CC(O)CC2C(O)/C=C/C(=O)O1 (configuration not stated)	CSC inhib 130.8, Beta apoptosis 99.1
CCCCOC1OCN(C2CCCCC2)CC1(C)C (configuration not stated)	none (no result: PfHsp90 yeast 2, CSC inhib, Beta apoptosis, Calb FLC)
COCCNC(=O)c1c(N)n(CCC(C)C)c2nc3ccccc3nc12	none
O=C(COc1ccc2ccccc2c1)N1CCN(Cc2c[nH]c3ccccc23)CC1	Beta apoptosis 101.8
C[C@]12CC[C@H](O)C[C@H]1CC[C@@H]1[C@@H]2CC[C@]2(C)[C@@H](C3=CC(=O)OC3)CC[C@]12O	CSC inhib 95.2 (no result: Calb FLC)
CC(C)OCCCNC(=O)c1c(N)n(Cc2cccs2)c2nc3ccccc3nc12	CSC inhib 118
CC(=O)O[C@H]1[C@H]2O[C@]23[C@@H]2CC[C@]4(O)C[C@@H](O)CC[C@]4(C)C2CC[C@]3(C)[C@H]1c1ccc(=O)oc1 (some centres not stated)	CSC inhib 105 (no result: Calb FLC)
Clc1ccccc1Nc1ncnc(-n2cccc2)n1	none (no result: PfHsp90 yeast 2)
C[C@H]1CCC[C@@H](O)CCC/C=C/c2cc(O)cc(O)c2C(=O)O1	none (no result: CSC inhib)
C=CCOC(=O)C1C(C(=O)O)C2(Cl)C(Cl)=C(Cl)C1(Cl)C2(Cl)Cl (configuration not stated)	none (no result: CSC inhib, Beta apoptosis, Calb FLC)
O=[N+]([O-])c1ccc(Cl)c([N+](=O)[O-])c1	CSC inhib 102 (no result: Calb FLC)
O=C1NC(=O)C(Nc2ccc(Cl)c(Cl)c2)C(=O)N1	none (no result: CSC inhib, Beta apoptosis, Calb FLC)
CC(C)=CCN1CC[C@@]2(C)c3cc(O)ccc3C[C@@H]1C2C (some centres not stated)	none (no result: PfHsp90 yeast 2, CSC inhib, Beta apoptosis, Calb FLC)
COc1ccc(N/N=C/c2c(O)n(-c3cccc(C)c3)c(=O)[nH]c2=O)cc1	CSC inhib 95.2, Calb FLC 113.7
Clc1ccc(CSC(Cn2ccnc2)c2ccc(Cl)cc2Cl)cc1 (configuration not stated)	PfHsp90 yeast 2 90.3 (no result: Calb FLC)
CCC1CN2CCc3cc(OC)c(OC)cc3C2CC1CC1NCCc2c1[nH]c1ccc(O)cc21 (configuration not stated)	Shn3 3UTR inh 92 (no result: CSC inhib, Beta apoptosis, Calb FLC)
CC(C)CCC1(CN2CCCC2=O)C(=O)NC(=O)NC1=O	none (no result: CSC inhib)
Brc1ccc2c(c1)-n1nncc1CN(CC1CCCCC1)C2	none (no result: PfHsp90 yeast 2, CSC inhib, Beta apoptosis, Calb FLC)
CN1C(=O)/C(=C/C=C/c2ccco2)C(=O)NC1=S	none
c1ccc2c(CN3CCCCC3)c[nH]c2c1	none
C=CCN(CC=C)Cc1c[nH]c2ccccc12	Beta apoptosis 107.0 (no result: Shn3 3UTR inh, PfHsp90 yeast 2)
C[C@H]1[C@@H](OS(=O)(=O)O)C[C@@H]2C[C@H]([C@@H](O)c3cc(=O)[nH]c(=O)[nH]3)NC3=NC[C@H]1N32	Shn3 3UTR inh 97.9 (no result: CSC inhib, Beta apoptosis, Calb FLC)
Cc1ccc(C[n+]2c(-c3ccc(C)cc3)cc(-c3ccc(C)cc3)cc2-c2ccc(C)cc2)cc1	Shn3 3UTR inh 92, PfHsp90 yeast 2 inconclusive, Beta apoptosis 118
COc1ccc(CN2CCN(C(=O)COc3ccc4ccccc4c3)CC2)c(OC)c1	none
BrCC(Br)(Br)Br	none (no result: Calb FLC)
C[C@H]1C(=O)O[C@@H]2CCN3CC=C(COC(=O)[C@](C)(O)[C@]1(C)O)[C@H]23	none (no result: Calb FLC)
O=C(CF)NC(NC(=S)Nc1ccccc1O)C(Cl)(Cl)Cl (configuration not stated)	none
COc1ccc2c3c1O[C@H]1C(=O)CC[C@H]4[C@@H](C2)N(C)CC[C@]314	none (no result: PfHsp90 yeast 2, CSC inhib, Beta apoptosis, Calb FLC)
O=C(c1ccccc1)C(CN1CCCC1)c1ccccc1 (configuration not stated)	Shn3 3UTR inh inconclusive, Beta apoptosis 92.1, Calb FLC 92.7
CCN1C[C@]2(COC)CC[C@H](OC)[C@@]34C5C[C@H]6C(=O)C5[C@](O)(C[C@H]6OC)[C@@](O)(C(OC)C23)[C@@H]14 (some centres not stated)	none
O=C1C2CCN(CC2)C1Cc1ccc(OCCOc2ccccc2)cc1 (configuration not stated)	Calb FLC 108.5
COC(=O)C1=C(c2ccc3ccccc3c2)C[C@@H]2CC[C@H]1N2C(=O)NCC1CC1	Shn3 3UTR inh 88.8 (no result: Calb FLC)
Cc1cccc(N2C(=O)NC(=O)/C(=C\C=C\c3ccco3)C2=O)c1	Shn3 3UTR inh 98, CSC inhib inconclusive
Cc1ccc(C2=NC(C)(C)N3C2C3c2ccc([N+](=O)[O-])cc2)cc1 (configuration not stated)	none
COc1cc(CN2CCN(c3cc(C)ccc3C)CC2)ccc1O	Beta apoptosis 108
N[C@@H]1CCCC[C@H]1N.O=C(O)C(=O)O.[Pt]	Beta apoptosis 87 (no result: Shn3 3UTR inh, PfHsp90 yeast 2)
O=C1C(=O)c2ccccc2-c2ccccc21	Shn3 3UTR inh 117.2, PfHsp90 yeast 2 inconclusive, CSC inhib 107.3, Beta apoptosis 121.1 (no result: Calb FLC)
N=c1sccn1Cc1ccc(Cl)cc1Cl	none
CCOC(=O)c1ccc(NC(=O)N2CC3CC(C2)c2cccc(=O)n2C3)cc1 (configuration not stated)	none
Clc1ccc(CO/N=C(\Cn2ccnc2)c2ccc(Cl)cc2Cl)c(Cl)c1	CSC inhib 103.0, Beta apoptosis 88.0 (no result: Shn3 3UTR inh, PfHsp90 yeast 2, Calb FLC)
O=C1C2CCN(CC2)C1Cc1ccccc1O (configuration not stated)	none (no result: Shn3 3UTR inh, PfHsp90 yeast 2)
CN1C2CCC1C(COC(=O)c1ccccc1)C(O)C2 (configuration not stated)	none
COC(=O)CCCNC(=O)CN1CC(c2ccccc2)CC1=O (configuration not stated)	none
Cc1nnc(SCc2nc3ccccc3c(=O)n2-c2ccccc2Cl)n1N	none
O=C(NCc1cccnc1)Nc1ccc([N+](=O)[O-])cc1	Beta apoptosis 81.1
CNc1ccc2nc3ccccc3[n+](C)c2c1	Beta apoptosis 93.4
COc1ccc(N/N=C/c2c(O)n(-c3ccc(C)c(C)c3)c(=O)[nH]c2=O)cc1	CSC inhib 117.3
CC1CCC(C(C)C)C(OC(=O)Cn2c(COc3ccccc3)[n+](C)c3ccccc32)C1 (configuration not stated)	CSC inhib 98.3, Beta apoptosis 105.8
